# The entries come from a sample that favours hits as a whole.
# Pf Dd2 growth – qHTS Primary assay for Inhibitors of Plasmodium falciparum Dd2 growth in vitro | P. falciparum Dd2 growth, SYBR Green, 72 h | Potency, µM (series often up to 28.9 µM), actives largely listed as inhibitors | hit rate 4.3% among 120,000 | AID 1347417, 2020; active = well fitted inhibition curve with a large enough effect; note: nearly all actives have a fitted effect of over 65% in size
#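 Readout: SYBR Green fluorescence, 485 nm excitation, 535 nm emission, after ~16 h lysis at 37C. Before that, Dd2-infected red cells (2.5% hematocrit) grew 72 h with compound, 29 uM top final concentration.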
# A number is an active result; 0 = inactive; [ ] = another dose, or the depositor's remark.
SMILES,Pf Dd2 growth
Cc1ccc(-c2ccc3nnc(CNC(=O)c4ccco4)n3n2)cc1,0
COc1cc(OC)cc(-c2onc(C)c2C(=O)NC2Cc3ccccc3C2)c1,0
Cc1cnc(C2CCC2)n1CCNS(=O)(=O)c1ccccc1,0
Cc1ccc(CNC(=O)c2ccc3nc(SCc4ccc(F)cc4)[nH]c3c2)cc1,0
CCc1ccc(CNC(=O)c2ccc(CSc3nc4ccncc4n3Cc3ccc(OC)cc3)cc2)cc1,12.6µM
CCN(CC)Cc1cnc2c(C(=O)NCCc3c[nH]c4ccccc34)cnn2c1,8.9µM
CNCc1ccccc1-c1ccccc1,11µM
CCOC(=O)C1=C(CN2CCN(c3cccc(Cl)c3)CC2)NC(=O)NC1c1ccc(Cl)cc1 (stereo not drawn),0
CN(Cc1cccnc1)c1nc2c(c(=O)[nH]1)CCN(Cc1ccc3cc[nH]c3c1)CC2,0[5.79 µM]
Cc1nc(C)c(C(=O)N2CCC(Cc3noc(-c4ccccc4)n3)C2)s1 (stereo not drawn),0
CC1Oc2ccc(NC(=O)c3ccccc3F)cc2CN(Cc2ccccc2F)C1=O (stereo not drawn),0
Cc1cc(CN2CCC3CC(=O)NCCC3C2)cc(C)n1 (stereo not drawn),0
COc1ccc(-c2nn3c(=O)cc(CN4CCN(S(=O)(=O)c5ccc(C)cc5)CC4)nc3s2)cc1,11µM
CCc1ccccc1NC(=O)CCn1nc(C)c2c(C)n(-c3ccccc3)nc2c1=O,0
COc1ccc(CN2COc3ccc4c(-c5ccccc5)cc(=O)oc4c3C2)cc1,1.12µM
CCOc1ccccc1C1NC(=O)N(CC(=O)Nc2cc(F)ccc2F)C2=C1C(=O)OC2 (stereo not drawn),0
CCOc1ccccc1CN1CCC2(CCN([S+](=O)([O-])c3ccc(C)cc3)CC2)Oc2ccccc21,4µM
CN1CCC(Cc2nc(CC3C=CS(=O)(=O)C3)n(CCO)n2)CC1 (stereo not drawn),0
CC(C)N(Cc1ccccc1)C(=O)C1CCCN(c2ncnc3onc(-c4ccc(F)cc4)c23)C1 (stereo not drawn),8.9µM
O=C(c1ccc(N2CCC(NCC(c3ccccc3)c3ccccc3)CC2)cc1)N1CCCC(O)C1 (stereo not drawn),11µM
Cc1ccc(CCNC(=O)CN(c2ccc(C)cc2)S(=O)(=O)c2c(C)noc2C)cc1,0
CN1CCc2c([nH]c3ccccc23)C12CCN(C(=O)Cc1cccnc1)CC2,0
CN(CC(=O)N1CCC(C)(c2noc(C3CC3)n2)CC1)S(=O)(=O)c1ccc2c(c1)oc(=O)n2C,0
CCS(=O)(=O)N1CCC2(CCC2OC)CC1 (stereo not drawn),0
CCOC(=O)c1c(NC(=O)c2ccc(S(=O)(=O)N(C)C)cc2)sc2c1CCN(C)C2,0
SMILES,Pf Dd2 growth
O=C(Cc1ccsc1)N1CCc2n[nH]c(=O)n2CC1,0
CC(=O)N1CCC(Cc2ccc(C(N)=O)cc2)CC1,0
CC1(O)CCCN(c2ccc(-c3nc(CCCc4ccccc4)no3)cn2)C1 (stereo not drawn),0
CCOc1cc(=O)n2c(c1C(=O)N1CCN(C3CCCCC3)CC1)CCCCC2,0
CCOc1cccc(CNC(=O)c2ccc(Cn3ccn4nc5c(c4c3=O)CCCC5)cc2)c1,0
COC1CN(c2ccc(C)cc2)C12CCN(C(=O)c1sc(C)nc1C)CC2 (stereo not drawn),0
O=C(Cc1cccc(F)c1)N1CCC(n2cc(-c3nc(C4CC4)no3)nn2)CC1,0
CCCNC(=O)c1ccc(-n2c(-c3ccccc3)cc3c2CCCCC3)cc1,0
O=C(NC[C@H]1OC[C@@H](NC2CCCCC2)[C@@H]1O)c1ccncc1,0
CCC(=O)NCCc1sc2nc(-c3ccc(OC)cc3)nn2c1C,0
COc1cccc(C(=O)N2CCC(n3cc(-c4nc(C)no4)nn3)CC2)c1,0
CC(C)(C(=O)N1C[C@H](C2CC2)[C@@H](N)C1)c1ccccc1,6.3µM
CC(C)CC(=O)N1CCOc2ccc(CN3CCc4ccccc4C3)cc2C1,0
COCCc1noc([C@@H]2CC(F)(F)CN2C(=O)c2ncccc2F)n1,0
COc1ccc(Cn2nnc(C(=O)Nc3cc(OC)ccc3OC)c2N)cc1,0
O=C(CSC12CC3CC(CC(C3)C1)C2)NC1CCCN(c2ncccn2)C1 (stereo not drawn),0
c1ccc(-c2nnc3n2CCN(Cc2cscn2)C3)cc1,0
CSc1ncccc1C(=O)N1CCc2nc[nH]c2C1,0
COc1cccc(N2C(=O)NC(=NC3CCCCC3)C23CCN(Cc2cccnc2)C3)c1 (stereo not drawn),0
CC(C)c1noc(-c2cn(C3CCN(C(=O)c4cccc5[nH]ccc45)CC3)nn2)n1,0
COc1ccc(CNC(=O)C[C@@H]2CCNC[C@@H]2Cc2cc(CN(C)Cc3ccccc3)on2)cc1,0
O=C(CCc1ccc(-c2ccc(Cl)cc2)[nH]1)N[C@@H]1C[C@@H]2OCC[C@@H]21,0
CCc1c(C)c2ccc(O)c(CN3CCN(c4ccccc4)CC3)c2oc1=O,1.26µM
C[S+](=O)([O-])N1C[C@H](C(=O)Nc2ccccc2)C[C@@H]1c1ccc(F)cc1,0
COc1cccc(N2CCN(C(=O)c3cnn(-c4ccc(C)cc4C)c3C3CCN(C(=O)OC(C)(C)C)CC3)CC2)c1,6.3µM
SMILES,Pf Dd2 growth
COc1cccc(CC(=O)N2CCC3(CC2)CC(N(C2CC2)S(C)(=O)=O)CCO3)c1 (stereo not drawn),0
CCc1nc2c(c(-c3ccc(Cl)cc3)n1)CN(Cc1ccc(N(C)C)cc1)CC2,8.9µM
Cc1ccc(C)c(S(=O)(=O)N(C)CC2CCOC2)c1 (stereo not drawn),0[5.79 µM]
COc1cccc(NC(=O)CC2Oc3ccccc3NC2=O)c1 (stereo not drawn),0
Cc1ccc(C(=O)Nc2ccc3c(N4CCOCC4)ncnc3c2)cc1,0
Cc1ccc(C2(O)CCN(C(=O)C(N)CC3CCCC3)CC2)nc1 (stereo not drawn),0
CCC(O)c1cc2n(n1)CCN(C(=O)c1nc(N)nc3c1CCCC3)C2 (stereo not drawn),0
CCc1ccc(C2c3c(-c4ccccc4O)n[nH]c3C(=O)N2Cc2ccncc2)cc1 (stereo not drawn),8.91µM
COCC(=O)N(C1CCOCC1)C1CCN(C(=O)Cc2cccc(OC)c2)CC1,0
O=C(CCc1ccnc(N2CCOCC2)c1)N1CCN(C(=O)c2ccco2)CC1,0
CN(Cc1cccnc1)c1ccc2ncc(Nc3ccc(F)cc3)n2n1,0
O=c1cc(-c2ccccc2)nc(SCc2nc(-c3ccc(Cl)cc3)no2)[nH]1,0
O=C(CC1CCN(C(=O)NC2CCCCC2)C1)NCc1ccccc1 (stereo not drawn),0
CCc1ccc(-n2c(=O)c3cccnc3n2CC(=O)Nc2ccccc2C(F)(F)F)cc1,11µM
CCc1ccc(NC(=O)Cn2cccc2-c2nc(-c3ccc(OC)c(F)c3)no2)cc1,2µM
O=C(NC1CCCC1)c1cccc2c1CCN2S(=O)(=O)c1ccccc1F,0
Nc1nc(C(=O)N[C@H]2CCOC[C@H]2C2CCOCC2)cs1,0

# Bioassay records from PubChem BioAssay.
